# C8 TRAIL sens = viability loss with TRAIL in NB7+C8 cells, primary screen, TRAIL sensitizer project, cell-based, ATPlite luminescence | inhibition (viability loss, TRAIL sensitization), % at 10 µM | hit rate 1% among 360,000 | AID 624354, 2012;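 active means compounds causing at least 50% loss of cell viability in the single-dose screen, relative to plate controls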
# HSP90 inh = HSP90 inhibitors, primary screen, cell lysate, luminescence; Rabbit reticulocyte lysate, luciferase refolding luminescence, 3 h; inhibition, % at 5.6 µM; hit rate 0.91% among 290,000; AID 1789, 2009;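 active means inhibition above the screen-wide mean plus 3 SD, computed separately per campaign, cut at about 16% in these data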;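 further: 0% = DMSO wells and 100% = 60 µM geldanamycin wells; inhibitors lower the luminescence because luciferase stays unfolded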
# HIF-2a inh = HIF-2a reporter inhibitors, primary screen, luminescence, 786-0 RCC cells; hit rate 0.72% among 360,000; AID 624352, 2012; inhibition, % at 18.8 µM; 786-0 RCC cells HIF-2a reporter, luciferase luminescence, overnight;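 active means inhibition of the luminescence signal of 40% or more relative to plate controls, in a single-dose primary screen at 18.75 µM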
# aSyn UTR inh = MLPCN primary screen, SNCA 5' untranslated region. alpha-synuclein 5'UTR reporter, inhibitor activity. inhibition, % (tested at 7.5 µM). hit rate 0.82% among 300,000. AID 1813, 2009; in the data active means inhibition above about 60%; inconclusive means no clear call, values can overlap the other calls;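 further: H4 neuroglioblastoma cells stably carrying SNCA 5'UTR luciferase fusion; 0% = DMSO wells and 100% = positive control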
# TWEAK-Fn14 inh = inhibitors of TWEAK-Fn14 signaling, primary screen, luciferase reporter cells, uHTS; hit rate 2% among 360,000; inhibition, % at 10 µM; AID 1159606, 2016; TWEAK-stimulated Fn14 reporter cells, luciferase luminescence, 8 h; in the data active means inhibition above about 50%
# TROY NFkB inh = inhibitors of TROY-driven NF-kB signaling, primary screen, Q293 LMP1-TROYcd cells, NF-kB luciferase, uHTS; Q293 LMP1-TROYcd NF-kB luciferase reporter, 4 h; inhibition, % at 10 µM; hit rate 0.98% among 360,000; AID 1347056, 2019;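 active means compounds whose plate-normalised and pattern-corrected inhibition of the luciferase reporter signal at the single screening dose is 50% or more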
# * = called active by the depositor; ? = inconclusive; . = not tested or not shown. The list is not random: actives were taken first. Their share in the collection is about 3.9%.
SMILES,C8 TRAIL sens,HSP90 inh,HIF-2a inh,aSyn UTR inh,TWEAK-Fn14 inh,TROY NFkB inh
Cc1ccc2c(c1)Oc1ccc([N+](=O)[O-])cc1C(=O)N2,0.8,0.8,17.3,-5.3,0.2,9.3
O=C(/C=C/Nc1ccc(F)cc1)c1ccco1,60.4*,-2.0,-179.5,-143.6,13.5,7.5
CC(=O)Nc1ccc(Nc2nc(-c3c(C)nc4ccccn34)cs2)cc1,7.6,.,-20.6,86.6*,12.7,7.4
CC[C@H](C)C1OC(=O)[C@@H](C)[C@@H](CC)NC(=O)[C@H](C)N(C)C(=O)C(C)(C)C(=O)C(C)NC(=O)[C@H](Cc2ccc(OC)cc2)N(C)C(=O)[C@H](C(C)C)N(C)C(=O)CNC(=O)[C@H](CC(C)C)N(C)C(=O)CNC1=O (stereo partly drawn),54.7*,.,33.6,.,11.7,54.2*
CCc1nnc(NC(=O)c2oc3ccccc3c2COC(C)C)s1,-13.6,.,-7.9,.,-3.4,3.4
CC(C)(C)CC(C)(C)SSc1n[nH]c(=S)s1,1.2,.,6.5,.,-13.1,17.1
N#CC(C#N)=NNc1ccc2cn[nH]c2c1,0.3,.,3.4,.,91.9*,62.1*
CCCCN(CC)S(=O)(=O)c1ccc(C(=O)Nc2nnc(-c3ccccc3Cl)o2)cc1,18.2,-1.8,12.9,76.3*,-132.7,-2.4
Nc1sc(-c2ccccc2)cc1C(=O)NCCc1c[nH]c2ccccc12,4.0,.,1.9,.,.,.
CCc1ccc(S(=O)(=O)Nc2cc(SCC(=O)O)c(O)c3ccccc23)cc1,-12.8,3.0,-1.5,-13.4,83.0*,60.0*
Cc1cccc(NC(=O)CCc2ccccc2)c1,-3.4,-0.5,-126.0,6.0,-16.7,-31.3
COc1ccc(OC)c(NC(=O)C2CC(=O)N(Cc3ccco3)C2)c1 (stereo not drawn),17.0,.,12.8,.,14.9,-11.2
COc1ccc(CC(=O)Nc2cccc(-c3nnc(-c4ccccc4)o3)c2)cc1OC,56.2*,3.1,-297.4,-28.0,102.2*,69.2*
CC1CCc2c(sc(/N=C/c3cccnc3)c2C(N)=O)C1 (stereo not drawn),5.7,-1.6,-109.2,-102.8,-10.7,-24.7
CC1(Cc2ccc(C(F)(F)F)o2)C(=O)Nc2ccc(-c3cccc(C(F)(F)F)c3)cc21 (stereo not drawn),5.0,.,13.8,.,2.8,3.7
CCn1c(N)c(C(=O)NCC2CCCO2)sc1=S (stereo not drawn),-7.2,-2.6,8.6,-10.3,84.9*,.
CC(=O)c1ccccc1NC(=O)c1ccc2c(c1)NC(=O)C(C)S2 (stereo not drawn),28.1,.,-218.8,-135.0,-5.3,-16.2
N#Cc1ccc(-c2csc(NC(=O)/C=C/c3cccs3)n2)cc1,37.3,0.1,-7.2,-5.9,48.4,58.6*
CC1=C(C(=O)Nc2ccccc2)C(c2ccc(C)o2)n2ncnc2N1 (stereo not drawn),-4.5,1.8,10.1,3.0,82.9*,.
Cc1nn(C)c2c1NC(=O)CS2,-4.7,.,2.9,.,-25.2,-12.1
C=CC(=O)N1C/C(=C/c2ccc(Cl)cc2)C(=O)/C(=C\c2ccc(Cl)cc2)C1,92.6*,.,83.5*,.,107.2*,84.6*
OC(c1cc(-c2cccc(Cl)c2)nc2ccccc12)C1CCCCN1 (stereo not drawn),67.0*,.,-19.1,.,-1.3,-18.7
O=C1NC(=O)/C(=C/c2ccccc2OCc2ccccc2)S1,-3.3,-1.9,10.4,32.1,-13.2,55.0*
C[C@@H]1CN([C@@H](C)CO)C(=O)c2cc(Br)cnc2O[C@@H]1CN(C)S(C)(=O)=O,-4.4,.,4.1,.,0.3,-14.7
CCOC(=O)c1cc([N+](=O)[O-])sc1NC(=O)CC,8.7,-2.3,4.3,11.3,99.1*,1.7
SMILES,C8 TRAIL sens,HSP90 inh,HIF-2a inh,aSyn UTR inh,TWEAK-Fn14 inh,TROY NFkB inh
CC(C)(C)OC(=O)C[C@H]1C/C=C\C[C@H](CC(=O)N(CCO)Cc2ccccc2)C(=O)N2CCC[C@H]2COC1=O,-2.6,.,13.8,.,-4.2,-7.0
O=C(Nc1nc(-c2cc3ccccc3o2)cs1)c1ccc(S(=O)(=O)N2CCCC2)cc1,38.3,1.5,-37.0,-67.6,83.0*,39.1
C=CCN1C(=O)c2ccc(C(=O)N(CCC)CC(=O)Nc3ccccc3C)cc2C1=O,11.5,.,-10.5,15.6,16.5,2.5
Cc1csc(NC(=O)CN2C(=O)C3CC=CCC3C2=O)n1 (stereo not drawn),-23.2,-8.2,11.9,-4.5,73.4*,.
COc1cccc(N2CCN(C(=O)c3ccc(CS(=O)c4ccc(C)cc4)o3)CC2)c1 (stereo not drawn),27.0,2.4,16.0,96.6*,-2.8,-4.4
O=C(NC(Cc1c[nH]c2ccccc12)C(=O)O)c1cccc(S(=O)(=O)N2CCCCC2)c1 (stereo not drawn),-11.6,.,20.4,.,-10.2,-3.6
Cn1c(=O)c(C(=O)CCl)c(N)n(Cc2ccccc2)c1=O,28.3,7.0,16.2,-4.9,8.4,-6.2
O=C(N/N=C/c1cn(Cc2ccccc2)c2ccccc12)c1cc(O)cc(O)c1,4.1,-6.3,4.5,62.1*,-22.9,-17.8
O=C(COC(=O)c1ccncc1)Nc1cccc2ccccc12,-4.8,.,19.8,.,-10.7,9.2
Cc1ccc(-c2noc(-c3ccccc3Br)n2)cc1,51.3*,-4.8,-125.1,.,34.7,24.2
NC(Cc1ccc(F)cc1)c1csc(NC(=O)NC(c2ccccc2)c2ccccc2)n1 (stereo not drawn),38.0,.,-16.6,.,12.0,22.5
CC(C)=CCn1c2ccc(NC(=S)NC3CC3)cc2c(=O)n1C,-9.5,.,6.9,.,7.1,-5.2
CCOC(=O)[C@]12CCC=C1N(Cc1ccco1)C(=O)[C@H](CC(=O)NCCc1ccccc1OC)C2,-13.8,.,3.6,.,11.2,3.6
O=C(CCl)Nc1ncc(S(=O)(=O)c2ccc([N+](=O)[O-])cc2)s1,51.0*,.,-5.7,.,2.2,-18.4
Cc1ccc(C(=O)Nc2ccc(Cl)cn2)cc1,61.6*,6.8,-210.5,-40.9,56.2*,-3.1
C/C(=N\Nc1nc(C)cc(C)n1)c1ccc(N2CCOCC2)cc1,1.6,0.0,-17.4,-23.3,-4.3,-3.3
O=c1cc(-c2ccccc2)[nH]c2nc3ccccc3n12,84.4*,8.5,-209.3,-88.7,55.1*,-5.4
Cc1ccc(-n2c(O)c(/C=C3/C(c4ccccc4)=Nc4ccccc43)c(=O)[nH]c2=O)cc1,-8.5,0.3,34.7,-3.5,70.6*,-23.1
O=C(Nc1ccc(Br)cc1)c1cccc(S(=O)(=O)Nc2ccccn2)c1,4.3,2.9,0.2,-4.7,23.4,6.4
COC(=O)c1ccc(COc2ccc(/C=C(\C#N)c3nc4ccccc4[nH]3)cc2OC)o1,27.3,-0.8,-0.1,3.3,59.7*,5.0
CCOc1cc(/C=N/N=C(/N)c2nonc2N)cc(Br)c1OCc1ccc(Cl)cc1,57.0*,1.0,5.3,1.5,-14.6,1.0
O=C1c2c(-c3ccc(Br)cc3)noc2CCN1Cc1cn(C2CCCC2)nn1,19.8,.,-3.3,.,.,.

# Screens as filed in PubChem BioAssay.
